Screens: PubChem BioAssay, National Center for Advancing Translational Sciences (NCATS)
G9a block: qHTS Assay for Inhibitors of Histone Lysine Methyltransferase G9a | actives 8.8% (n = 350,000) | AID 504332, 2011 | Histone-lysine N-methyltransferase EHMT2 (Homo sapiens), Q96KQ7 | G9a H3K9 monomethylation, AlphaScreen, 2 h | Potency, µM (titrated, usually from 102 µM), for inactives: at the top dose activity, negative = inhibition, usual class: inhibitors; further: on the % scale 0 is the no-effect control and ±100 the full control effect; nearly all actives have a fitted effect of over 75% in size
Target sequence (Q96KQ7 913-1193 limits assumed): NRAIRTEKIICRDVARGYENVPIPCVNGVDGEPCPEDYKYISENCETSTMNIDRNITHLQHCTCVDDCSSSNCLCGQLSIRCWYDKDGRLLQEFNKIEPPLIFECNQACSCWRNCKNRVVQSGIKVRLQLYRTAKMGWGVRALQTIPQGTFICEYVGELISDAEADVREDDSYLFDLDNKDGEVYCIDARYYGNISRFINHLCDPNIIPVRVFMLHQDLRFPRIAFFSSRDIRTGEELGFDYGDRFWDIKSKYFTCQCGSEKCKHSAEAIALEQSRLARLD
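Quantitative HTS format: methyltransferase activity on a biotin-tagged H3K9 peptide is measured by AlphaScreen, using a rabbit anti-monomethyl-H3K9 antibody with streptavidin donor and anti-IgG acceptor beads. Final levels are 20 nM enzyme, 500 nM peptide, 20 uM SAM; 2 h RT.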
Sfp inh: qHTS Assay for Inhibitors of Bacillus subtilis Sfp phosphopantetheinyl transferase (PPTase); Biochemical Sfp PPTase activity, qHTS; AID 1490, 2009; actives 3.5% (n = 310,000); 4'-phosphopantetheinyl transferase ffp (Bacillus subtilis), Q9F4F7; Potency, µM, inactives show largest response in the series, negative = inhibition, actives largely listed as inhibitors;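 further: the enzyme is Sfp with the accession as filed and its product quenches rhodamine fluorescence; 0% = enzyme reaction without inhibitor and -100% = no enzyme wells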
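Reaction rates are the 30-min fluorescence difference (ex 525, em 598 nm) in wells containing 15 nM Sfp, 5 uM rhodamine-CoA and 12.5 uM BHQ-2-YbbR at pH 7.6 with 10 mM MgCl2.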
ALOX12 inh: Primary qHTS assay for inhibitors of human arachidonate 12S-lipoxygenase (ALOX12): Round 2; Polyunsaturated fatty acid lipoxygenase ALOX12 (Homo sapiens), P18054; purified 12hLO, xylenol orange hydroperoxide absorbance; Potency, µM (top dose mostly 108 µM), for the others: at the highest dose activity change, negative = inhibition, usual class: inhibitors; actives 1.1% (n = 580,000); further: on the % scale 0 is the no-effect control and ±100 the full control effect
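Purified human 12hLO at 150 nM in 25 mM Hepes, 0.01% Triton X-100, pH 7.0, preincubated 15 min at room temperature with compound. Reaction started with 40 uM arachidonic acid, 30 min at room temperature. Hydroperoxide measured by Fe-xylenol orange, 573/405 nm absorbance ratio.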
JMJD2A Tudor inh: qHTS Assay for Inhibitors of JMJD2A-Tudor Domain. Lysine-specific demethylase 4A (Homo sapiens), O75164. AlphaScreen JMJD2A-Tudor / H3K4me3 peptide binding. Potency, µM (titrated, usually from 114 µM), for inactives: top-dose activity change, negative = inhibition, usual class: inhibitors. actives 4.4% (n = 390,000). AID 504339, 2011; further: on the % scale 0 is the no-effect control and ±100 the full control effect; nearly all actives have a fitted effect of over 50% in size
HP1b chromo inh: HTS for Inhibitors of HP1-beta Chromodomain Interactions with Methylated Histone Tails | AlphaScreen HP1-beta / biotin-H3K9me3 peptide binding | Potency, µM (series often up to 114 µM), for inactives: at the top dose activity change, negative = inhibition, most hits filed as inhibitors | actives 0.56% (n = 390,000) | AID 540317, 2011; further: nearly all actives have a fitted effect of over 70% in size
Target sequence (P83916 whole entry, looked up): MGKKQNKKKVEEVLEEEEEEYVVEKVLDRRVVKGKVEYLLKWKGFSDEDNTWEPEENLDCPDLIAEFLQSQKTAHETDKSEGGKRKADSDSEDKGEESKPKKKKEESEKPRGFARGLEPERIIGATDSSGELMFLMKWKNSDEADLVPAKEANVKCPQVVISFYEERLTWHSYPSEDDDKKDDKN
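AlphaScreen: HP1-beta (50 nM) preformed 30 min with biotin-H3(1-18)K9me3 peptide (50 nM) in PBS pH 7.4, 0.01% Tween-20. Compound added for 30 min at RT, then streptavidin donor/nickel chelate acceptor beads (10 ug/mL) for 30 min.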
BAZ2B inh: qHTS Assay for Inhibitors of BAZ2B; Bromodomain adjacent to zinc finger domain protein 2B (Homo sapiens), Q9UIF8; AlphaScreen BAZ2B-H3K14Ac peptide displacement; Potency, µM (titrated, usually from 114 µM), for the others: at the top dose activity change, negative = inhibition, actives largely listed as inhibitors; actives 4.4% (n = 360,000); AID 504333, 2011; further: on the % scale 0 is the no-effect control and ±100 the full control effect; nearly all actives have a fitted effect of over 60% in size
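Complex of BAZ2B and biotin-H3K14Ac (50 nM apiece) forms over 30 min at RT, then faces library compounds up to 110 uM for another 30 min; AlphaScreen beads added, 20 min dark incubation, luminescence read.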
* hit, by the source's call; i = inactive; ? = inconclusive; . = no result given; [ ] = another dose, or the depositor's remark. Shown are actives, neighbours in structure and some others; about 8.7% of the full set was active somewhere. The call rests on the fitted dose curve; in most records, active means well fitted curve in the direction sought with a large enough effect; inconclusive means small, poorly fitted or top-dose-only effect, or another doubt; inactive means no such curve, though single readings can be large; an effect the other way counts as inactive or inconclusive. Potency means the concentration at half of the fitted maximal effect.

SMILES	G9a block	Sfp inh	ALOX12 inh	JMJD2A Tudor inh	HP1b chromo inh	BAZ2B inh
Cc1ccc(NC(=O)CCn2cccc2)cc1C	50µM*	-7%	-16%	?	-16%	?
CC(=O)NC(=O)NC1OC(=O)C(Cl)=C1Cl (stereo unspecified)	40µM*	-20%	?	2%[57.1 µM]	36%	3%
N#Cc1c(-c2ccco2)cc(C2CC2)nc1SCC(=O)c1ccccc1	?	35µM*	?	0%	32%	-1%
S=C(N/N=C/c1cccc2ccccc12)Nc1cccc(Cl)c1	-1%	18%	?	-20%	9%	79µM*
COC(=O)C(N)Cc1ccc(O)c(O)c1 (stereo unspecified)	?	-23%	6.3µM*	-15%	0%	-31%
Cc1ccc(N/N=C2/CCCNC2=O)cc1	25µM*	1%	?	?	?	2%
COCCNC(=O)c1ccc(C(=O)NCCOC)s1	10%[12.7 µM]	13%	26%	-11%	6%	2%
COc1c(O)ccc(/C=C(\C#N)c2nc3ccccc3[nH]2)c1[N+](=O)[O-]	7.9µM*	-16%	?	?	?	40µM*
CC(C)(C)OC(=O)Nc1ccc(C(=O)NCC(c2cccs2)N2CCCC2)cc1 (stereo unspecified)	.	.	-15%	.	.	.
Nc1ccc(-c2ncc(-c3ccccc3)o2)cc1	?	-12%	-14%	?	-15%	28µM*
COc1ccc(OC)c(CCNC(=O)c2ccc3[nH]c(C)c(C)c3c2)c1	-15%[59 µM]	.	-18%	-24%	-15%	?
CC(C)(C)C1=CC(=O)C(=O)C(C(C)(C)C)=C1	1.6µM*	1.1µM*	.	18µM*	?	28µM*
O=C(N/N=C/c1ccc(-c2ccc([N+](=O)[O-])cc2)o1)c1cccnc1	?	-2%	-12%	-23%	-14%	-36%
O=C1CNC(=S)N1CCCn1ccnc1	-27%	6%	1%	-11%	46%	-26%
C#CCOc1c(Br)cc(/C=C2/C(=O)ON=C2C)cc1OC	40µM*	56µM*	5µM*	-30%	-34%	-20%
COc1cc(NS(=O)(=O)c2ccc(Nc3nc(-c4ccccn4)cs3)cc2)nc(OC)n1	-34%	1%	17%	?	3%	?
COC(=O)CCN1CCN(S(=O)(=O)c2ccc3c(c2)OCCO3)CC1	29%[2.33 µM]	.	?	0%	38%	7%
CCOC(=O)c1oc2cc(O)ccc2c(=O)c1-c1csc(C)n1	?	6%	0%	-8%	17%	-2%
O=C(C[n+]1cc(-c2ccccc2)n2c1CCC2)Nc1nc(-c2ccccc2)cs1	?	56µM*	-29%	-33%	6%	-33%
Cc1cccc(N2CC(C(=O)Nc3nnc(SCC(=O)N4CCOCC4)s3)CC2=O)c1 (stereo unspecified)	45µM*	-23%	i	-27%	22%	-25%
Cc1sc2ncnc(N3CCC(C(=O)Nc4ccc(Br)cc4Br)CC3)c2c1C	40µM*	.	-6%	-14%	12%	7%
C=CCNC(=O)/C(=C/c1cccc([N+](=O)[O-])c1)NC(=O)c1ccccc1	-2%	21%	-16%	-5%	18%	0%
COc1ccc(C(=O)Nc2cc(OC)cc3cccnc23)cc1	6%[2.33 µM]	-11%	3%	5%	52%	-7%
CC(=O)N(C1CC1)C1CCOC2(CCN(C(=O)Nc3ccccc3)CC2)C1 (stereo unspecified)	.	.	27%	.	.	.
Cc1ccc(C(=O)N2CCN(c3ccc([N+](=O)[O-])cc3-n3cccc3)CC2)cc1	28µM*	1%	3%	?	?	?
